From PubChem BioAssay
Dicer processing = human Dicer pre-microRNA cleavage inhibition; Q9UPY3; cat-ELCCA pre-miR-21 Dicer processing, chemiluminescence; active compounds read high; z-score at 25 µM; 6% of 47,000 active; AID 1347074; in the data active = z-score above about 3, passing the limit was not always enough;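 note: plate controls were vehicle for no effect and no enzyme for full effect; higher signal means more uncleaved substrate so more Dicer inhibition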
Starred values were filed as active, the others as inactive. This excerpt belongs to a sample that is enriched for hits.

Screening CCCCNc1c([N+](=O)[O-])c(=O)sc2ccccc12 returned Dicer processing 6.99*.
CCN1C(=O)C2(/C(=C(/O)c3ccc(OC)cc3)C(=O)C(=O)N2CCCN(C)C)c2ccccc21 (stereo not given) was read as Dicer processing 3.26*.
Cc1ccc(S(=O)(=O)N2CCCOC2)cc1 was read as Dicer processing 3.82*.
`CCOC(=O)C(=CNc1nc2ccc(C)cc2s1)C(=O)OCC` gave Dicer processing -0.07.
Screening COc1ccc(-c2nnc3c4ccccc4c(C)nn23)cc1S(=O)(=O)NCCO returned Dicer processing 0.97.
`Nc1ccc(-c2nc3ccc(C(=O)O)cc3[nH]2)cc1` gave Dicer processing -0.84.
For O=C(Nc1ccc(F)cc1)C12CC3CC(CC(C3)C1)C2 the results were Dicer processing -0.01.
Screening Cc1nnc(NC(=O)CCCC(=O)O)s1 returned Dicer processing 3.73*.
`CCCCc1c(O)nc(SCCC(=O)O)[nH]c1=O` gave Dicer processing -0.2.
Screening NC(=O)c1sc(-c2ccc(Cl)cc2)cc1NS(=O)(=O)c1cc(C(F)(F)F)cc(C(F)(F)F)c1 returned Dicer processing 3.7*.
Screening CN(C)S(=O)(=O)N(CC(=O)Nc1ccc(F)cc1F)c1ccccc1 returned Dicer processing -1.63.
Cc1c(S(=O)(=O)Nc2ccc(Cl)c(Cl)c2)sc2ccc(Cl)cc12 was read as Dicer processing 1.87.
`CCn1cc(C(=O)O)c(=O)c2cc(F)c(N3CCN(S(=O)(=O)c4ccc(Cl)cc4)CC3)cc21` gave Dicer processing 3.54*.
CC1(C)CCC(=O)N(c2ccc(OC(F)(F)F)cc2)C1=O was read as Dicer processing 1.98.
For CC(C)(C)c1ccc(Oc2ccc(NC(=O)Nc3csc4ccccc34)cn2)cc1 the results were Dicer processing -1.41.
O=C(Cn1c(=O)oc2ccccc21)Nc1nnc(SCC(=O)N2CCCCC2)s1 was read as Dicer processing 1.05.
CSc1c(C#N)c(-c2cccs2)nn1C(=O)C(C)(C)C was read as Dicer processing -2.62.
For C=C(C)CSc1nnc2c(n1)[nH]c1ccccc12 the results were Dicer processing 3.58*.
`COc1cc2c(cc1OC)-c1c(C#N)c(-c3ccc(Cl)cc3)c(C(=O)c3cccs3)n1CC2` gave Dicer processing -0.34.
COc1ccc(OCc2nc(N)nc(SC)n2)cc1 was read as Dicer processing -1.44.
Cc1cnc(N2CCN(NC(=S)Nc3cccnc3)CC2)c(Cl)c1 was read as Dicer processing -1.48.
`O=C(NNC(=O)c1csc(COc2ccc(C3SCCS3)cc2)n1)c1ccc(Cl)cc1` gave Dicer processing 3.22.
Screening COc1ccc(Cl)cc1NC(=O)OCc1ccc(-c2cc(C(F)(F)F)cc(C(F)(F)F)c2)o1 returned Dicer processing -0.4.
Screening Cc1ccc(C)c(OCc2nc(-c3ccccc3)no2)c1 returned Dicer processing -0.08.
CCOC(=O)C(Sc1ncnc2c1sc1nc(C)cc(C)c12)C(C)=O (stereo not given) was read as Dicer processing 2.21.
`C#CC(C)(C)NC(=O)c1ccc(C(C)(C)C)cc1` gave Dicer processing -0.27.
`Cc1ccc(NC(=S)N2CCCc3cccc(C)c32)c(C)c1` gave Dicer processing 0.02.
`CCOC(=O)c1oc2cccc(OC(C)=O)c2c1C` gave Dicer processing 5.74*.
COC(=O)c1c(C)oc2ccc(OC(C)C(=O)O)cc12 (stereo not given) was read as Dicer processing -0.16.
`Nc1n[nH]c(-c2ccccc2)c1-c1ccccc1` gave Dicer processing 3.53*.
For CC1=C(C(=O)OC(C)C)C(c2cccc(OCc3ccccc3)c2)n2ncnc2N1 (stereo not given) the results were Dicer processing 0.32.
For S=C(NCc1cccnc1)c1ccccc1 the results were Dicer processing -0.17.
`O=C(NCC1CCCO1)c1cc2n(n1)C(C(F)(F)F)CC(c1ccc(Br)cc1)N2` (stereo not given) gave Dicer processing 3.71*.
For COC(=O)c1cc(Cl)cc(Cl)c1 the results were Dicer processing -0.99.
Screening COc1ccccc1NC(=O)CSc1cc(C(F)(F)F)cc(C(F)(F)F)c1 returned Dicer processing 23.3.
O=C1c2ccccc2-c2c1c1ccccc1c(=O)n2Cc1ccc2c(c1)OCO2 was read as Dicer processing 3.14*.
COC(=O)c1ccc2cc(C(=O)O)ccc2c1 was read as Dicer processing 5.36*.
`CSC1=N/C(=C\c2ccc([N+](=O)[O-])s2)C(=O)N1CCOc1ccc(Cl)cc1` gave Dicer processing -0.23.
Cc1ccc(S(=O)(=O)Nc2ccc(C)cc2NS(=O)(=O)c2ccc(F)cc2)cc1 was read as Dicer processing 4.56*.
For O=C(CSc1nncn1-c1ccc(C(F)(F)F)cc1)Nc1ccc(C(F)(F)F)cc1 the results were Dicer processing 1.79.
`CC1CCCC(C)N1S(=O)(=O)c1ccc(NC2=NS(=O)(=O)c3ccccc32)cc1` (stereo not given) gave Dicer processing 0.79.
Screening Cn1nc(-c2ccc(-c3ccn(S(C)(=O)=O)n3)s2)cc1C(F)(F)F returned Dicer processing 3.97*.
CC(=Nc1ccccc1)c1cccs1 was read as Dicer processing 0.47.
For Cc1ccc2c(c1)-c1cc(C)nn1C(c1ccc3c(c1)OCO3)N2 (stereo not given) the results were Dicer processing 1.17.
`Cc1nnc(SCc2c(Cl)cccc2Cl)n1-c1ccc2c(c1)OCCO2` gave Dicer processing -0.94.
COc1ccc(C2(CNS(=O)(=O)c3ccccc3)CCCC2)cc1OC was read as Dicer processing 5.94*.
For O=C(Cn1nc(C(F)(F)F)c2c1CCCC2)NCc1cccs1 the results were Dicer processing 0.78.
For O=[N+]([O-])C1=Cc2ccccc2OC1c1ccccc1Cl (stereo not given) the results were Dicer processing 2.49.
For FC(F)(F)c1cc(-c2cccnc2)nc2c(-c3ccccc3)cnn12 the results were Dicer processing -0.53.
Screening CC1=C(C(=O)OCCc2ccccc2)C(c2ccncc2)C2=C(CCCC2=O)N1 (stereo not given) returned Dicer processing 1.6.
Screening COc1ccc(C2CC(=O)C3=C(C2)NC(C)=C(C(=O)OCC(C)C)C3c2ccc3c(c2)OCO3)cc1 (stereo not given) returned Dicer processing -0.15.
`O=C1c2cccc3cccc(c23)C(=O)C1c1ccccc1` gave Dicer processing -1.14.
For O=C(Nc1cnc2sccn2c1=O)c1ccc(Cl)cc1 the results were Dicer processing -0.16.
CC(=O)Nc1nc(-c2ccc3ccccc3c2)cs1 was read as Dicer processing 0.21.
For CCCN1CNc2c(c(=O)n(C)c(=O)n2C)C1 the results were Dicer processing 0.77.
O=C1OC(c2ccccc2)=N/C1=C\c1cccc([N+](=O)[O-])c1 was read as Dicer processing 1.74.
`Cc1noc(COc2ccccc2)c1C(=O)O` gave Dicer processing 0.71.
Screening CSC1=C(C#N)C(=O)NC(c2cccc3ccccc23)S1 (stereo not given) returned Dicer processing 0.89.
`COc1ccc(OCCn2cc(C(=O)c3cccs3)c3ccccc32)cc1` gave Dicer processing 2.52.
For O=C1c2cccc3c(Br)ccc(c23)C(=O)N1Cc1ccccc1 the results were Dicer processing 1.52.
Cc1cc(Br)ccc1NCN1C(=O)c2ccccc2C1=O was read as Dicer processing 9.12.
`CCc1[nH]nc2c1C(c1cc(OC)ccc1OC)C(C#N)=C(N)O2` (stereo not given) gave Dicer processing -0.73.
O=C(O)C1C2C=CC3(CN(CCc4ccccc4)C(=O)C13)O2 (stereo not given) was read as Dicer processing -0.96.
